Experimental data: publication PMC10726135, “HNF4α isoforms regulate the circadian balance between carbohydrate and lipid metabolism in the liver”
The full ranking holds about 18,000 sequences; the median of “log2 normalized intensity” is about 0.39, and the highest 2% start at about 6.6. The full list was thinned out, with the highest values kept by preference.

These sequences were tested against T1, HNF4alpha2 (COS-7 nuclear extract) (Homo sapiens, UniProt P41235 1-474) (assay: protein-binding microarray; COS-7 nuclear extract on double-stranded Agilent 4x180k PBM; binding buffer, salt, pH and temperature not given in the material; high values mean tight binding). Conditions: chain copies: 2; label: 3' end of strand 1 on the slide; dsDNA, one strand shown.
T1 sequence: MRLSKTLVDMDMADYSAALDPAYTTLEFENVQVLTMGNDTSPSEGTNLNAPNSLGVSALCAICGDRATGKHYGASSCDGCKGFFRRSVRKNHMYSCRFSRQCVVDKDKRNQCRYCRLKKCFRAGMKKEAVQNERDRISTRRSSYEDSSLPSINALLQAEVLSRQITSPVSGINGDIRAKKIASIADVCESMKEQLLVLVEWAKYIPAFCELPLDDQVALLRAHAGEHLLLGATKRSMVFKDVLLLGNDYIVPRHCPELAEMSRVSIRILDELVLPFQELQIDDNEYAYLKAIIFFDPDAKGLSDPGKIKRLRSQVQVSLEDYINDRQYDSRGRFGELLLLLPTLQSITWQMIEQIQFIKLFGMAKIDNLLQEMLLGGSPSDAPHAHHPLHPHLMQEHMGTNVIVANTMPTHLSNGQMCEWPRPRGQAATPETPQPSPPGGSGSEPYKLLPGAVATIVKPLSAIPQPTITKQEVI
Method in brief: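 A custom Agilent SurePrint G3 4x180k array, spotted in quadruplicate with ~44,000 test sequences as ~60-nt oligonucleotides made double-stranded, was incubated with nuclear extracts. The extracts came from COS-7 cells transiently transfected by CaPO4 with a human HNF4α isoform expression vector. Bound HNF4α was imaged on an Agilent G2565CA scanner at 2-µm resolution, and the binding signal was taken as Agilent software's background-corrected, normalized gProcessedSignal.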
With “TGTAGGTAAGCACAAAGTACAGCTTTTTGTGCCTAGGGAGATTAGAGTATCGGTCGA” the binding signal was 1.13 log2 normalized intensity. “GGGTGGTGGTTACCGGCAGAGGCTGCAGAGGCCTAGGGAGATTAGAGTATCGGTCGA” was tested, and the binding signal was 0.249 log2 normalized intensity. “TCAGCCCACAGGTCAATCCAGGTTGCTGCCGCCTAGGGAGATTAGAGTATCGGTCGA” was tested, and the binding signal was -0.646 log2 normalized intensity. Work on “TCAGATAGCTTTAGCCGGACTTTGTCCTTTGCCTAGGGAGATTAGAGTATCGGTCGA” yielded a binding signal of 7.78 log2 normalized intensity. Work on “TCAGCACTGAGAGATTACATTTGACTGAGGGCCTAGGGAGATTAGAGTATCGGTCGA” yielded a binding signal of -0.895 log2 normalized intensity. With “CACTCTGGTGCCCTCTGAGTGTTTGACCTTGCCTAGGGAGATTAGAGTATCGGTCGA” the binding signal was 5.15 log2 normalized intensity. “TAAGTCACTGGGCTGATGACCTTTGACTGAGCCTAGGGAGATTAGAGTATCGGTCGA” gave a binding signal of 7.08 log2 normalized intensity. For “TGCCTTATCTGGTTCAAAGGTCATTTCTGCGCCTAGGGAGATTAGAGTATCGGTCGA”, the binding signal was 6.58 log2 normalized intensity. In the case of “TGCTTTCTTATCTGGGGGCCATTCCTCTATGCCTAGGGAGATTAGAGTATCGGTCGA”, the binding signal is reported as 1.1 log2 normalized intensity. Sequence “TTTGGAATTGTGTCACTCCCCAGGAATGTGGCCTAGGGAGATTAGAGTATCGGTCGA” has a binding signal of 1.89 log2 normalized intensity. In the case of “ATAAGGGGCAGCAAACCTACCTGAACTTTGGCCTAGGGAGATTAGAGTATCGGTCGA”, the binding signal is reported as 3.07 log2 normalized intensity. Work on “TACTGGGGATGGACTTTGGCCCTCAGCCCAGCCTAGGGAGATTAGAGTATCGGTCGA” yielded a binding signal of 8.56 log2 normalized intensity. With “TTGCACTGTGCTTTGTTTACTTAACCTTTGGCCTAGGGAGATTAGAGTATCGGTCGA” the binding signal was 4.05 log2 normalized intensity. “AGTCTTGAGTCCCAAAGTCCAAAGGCAGTCGCCTAGGGAGATTAGAGTATCGGTCGA” showed a binding signal of 2.83 log2 normalized intensity. With “GTTGGACTTTGGACCTTTGTGTGTGTGTGTGCCTAGGGAGATTAGAGTATCGGTCGA” the binding signal was 7.93 log2 normalized intensity. For “ACTCCACATATTGTAGATAATACTGTGTCAGCCTAGGGAGATTAGAGTATCGGTCGA”, the binding signal was 0.275 log2 normalized intensity. In the case of “CTTTTCTGCTTTTGGAATTTGACCTCATTTGCCTAGGGAGATTAGAGTATCGGTCGA”, the binding signal is reported as 6.91 log2 normalized intensity. “TCTTCAGGCTGGGGCCCCATCGACCTTTGCGCCTAGGGAGATTAGAGTATCGGTCGA” was tested, and the binding signal was 6.79 log2 normalized intensity. For “CTCTTTAGGCTGGACTCTGACCCATTCCTTGCCTAGGGAGATTAGAGTATCGGTCGA”, the binding signal was 5.23 log2 normalized intensity. In the case of “CTTTGACACAGGCGACCTTCGCTCGGCTCGGCCTAGGGAGATTAGAGTATCGGTCGA”, the binding signal is reported as 3.46 log2 normalized intensity. Work on “CACCCAGAACTTTGACCGTTTGATTATTTGGCCTAGGGAGATTAGAGTATCGGTCGA” yielded a binding signal of 2.56 log2 normalized intensity. Work on “CCCTGCCACTCTTTTTTAGACTTTGACCTCGCCTAGGGAGATTAGAGTATCGGTCGA” yielded a binding signal of 10 log2 normalized intensity. In the case of “AGTCCTGACCTTGGACTCTGCCCTTGGCCTGCCTAGGGAGATTAGAGTATCGGTCGA”, the binding signal is reported as 5.81 log2 normalized intensity. With “GAACCTGCCCTCTGTCCCATGGTGTACAAGGCCTAGGGAGATTAGAGTATCGGTCGA” the binding signal was 1.26 log2 normalized intensity. In the case of “GTTTACTCATGTGGTCCTAAGACTGACCTTGCCTAGGGAGATTAGAGTATCGGTCGA”, the binding signal is reported as 3.77 log2 normalized intensity. For “TCAAAGGTCAGAAAAAGCTGACGCCCCACCGCCTAGGGAGATTAGAGTATCGGTCGA”, the binding signal was 3.28 log2 normalized intensity. “GGGATGGACTTTGGCCCTCAGCCCAATGTGGCCTAGGGAGATTAGAGTATCGGTCGA” was tested, and the binding signal was 6.2 log2 normalized intensity. In the case of “AGTAACCTGACCCCCAGTGGAATGTGCCCTGCCTAGGGAGATTAGAGTATCGGTCGA”, the binding signal is reported as 3.87 log2 normalized intensity. With “CTGATTTAGCTATTTGACCTTCGGCCTCAAGCCTAGGGAGATTAGAGTATCGGTCGA” the binding signal was 8.16 log2 normalized intensity. “ACAGATGTAGACATTGGAATGCGGGCTCCAGCCTAGGGAGATTAGAGTATCGGTCGA” gave a binding signal of -0.394 log2 normalized intensity. “ACCTTTGACCCTTCTCTGGGAGAAAGGGAGGCCTAGGGAGATTAGAGTATCGGTCGA” showed a binding signal of 2.99 log2 normalized intensity. Sequence “GTAACCTCAAAGGAGGTCAGAACTGTGGACGCCTAGGGAGATTAGAGTATCGGTCGA” has a binding signal of 1.22 log2 normalized intensity. Sequence “AAAGGGACTCATCTCCAAACGAGACTTTGGGCCTAGGGAGATTAGAGTATCGGTCGA” has a binding signal of 1.6 log2 normalized intensity. Work on “TTTTTTTTTTGAGATGGAATCTTGCCCTGTGCCTAGGGAGATTAGAGTATCGGTCGA” yielded a binding signal of 3.18 log2 normalized intensity. In the case of “TCCAGTGGACATTGGCCCTTTGACCTTTAAGCCTAGGGAGATTAGAGTATCGGTCGA”, the binding signal is reported as 7.47 log2 normalized intensity. “GGGAAGCAGTGAGGGTGGGTTCAAAGGTCAGCCTAGGGAGATTAGAGTATCGGTCGA” showed a binding signal of 8.24 log2 normalized intensity. Work on “TGTGCAGCTTTGTGTAAAACTTCAAAGAAGGCCTAGGGAGATTAGAGTATCGGTCGA” yielded a binding signal of -0.427 log2 normalized intensity. “ACTCATTTCACATTGGTGCCCTTTGCCTTTGCCTAGGGAGATTAGAGTATCGGTCGA” gave a binding signal of 3.97 log2 normalized intensity. Sequence “TGAGACATTTTGTCTTTTCTCCCCTGACTAGCCTAGGGAGATTAGAGTATCGGTCGA” has a binding signal of 2.63 log2 normalized intensity. “TATGCTCTCTCTCCACCTGGAGGGACTTTGGCCTAGGGAGATTAGAGTATCGGTCGA” was tested, and the binding signal was 2.59 log2 normalized intensity. In the case of “ACGTTCACGTCTCAAGCTTCAGGAGTCCACGCCTAGGGAGATTAGAGTATCGGTCGA”, the binding signal is reported as 2.07 log2 normalized intensity. “CCTTTGCACCAGAGATAATATGCTTACTTAGCCTAGGGAGATTAGAGTATCGGTCGA” gave a binding signal of 0.0286 log2 normalized intensity. “GTTAGATTAGTGTGCAGCTTTGTGTAAAACGCCTAGGGAGATTAGAGTATCGGTCGA” was tested, and the binding signal was 0.946 log2 normalized intensity.
